The panel holds about 79,000 compounds, 15% with a hit somewhere; the sample as a whole holds those more often. Rule as the data show it: active = growth inhibition above about 70%; inactive = the rest.
How the values were obtained:
[1] = NCI Yeast Anticancer Drug Screen. Data for the rad50 strain (AID 155);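 also: 0% = growth of vehicle-only cultures of the same strain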; conditions: S. cerevisiae rad50 strain growth inhibition; at 50.0 µM; stronger effect = higher value
Summary of the method: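 DNA repair mutant yeast, compound exposure, growth read-out; inhibition is taken relative to vehicle.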

[2] = NCI Yeast Anticancer Drug Screen. Data for the mec2-1 strain (AID 157); conditions: S. cerevisiae mec2-1 strain, at 50.0 µM, stronger effect = higher value
Summary of the method: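 Using mec2-1 yeast: add compound, measure growth, express inhibition versus vehicle-treated cultures.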

[3] = NCI Yeast Anticancer Drug Screen. Data for the sgs1 mgt1 strain (AID 161);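 also: 0% = growth of cultures given vehicle only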; conditions: S. cerevisiae sgs1 mgt1 strain, at 50.0 µM, stronger effect = higher value
Summary of the method: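 Compounds are added to genetically altered yeast, and growth is compared with cultures given vehicle alone to give percent inhibition.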

[4] = NCI Yeast Anticancer Drug Screen. Data for the cln2 rad14 strain (AID 165);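 also: 0% = growth equal to vehicle treated cultures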; conditions: S. cerevisiae cln2 rad14 strain, at 50.0 µM, stronger effect = higher value
Summary of the method: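 Yeast strain cln2 rad14, bearing defects in cell cycle control and DNA repair, serves as the test system; values reflect growth inhibition compared with vehicle.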

[5] = NCI Yeast Anticancer Drug Screen. Data for the bub3 strain (AID 167); conditions: S. cerevisiae bub3 mutant strain, at 50.0 µM, stronger effect = higher value
Summary of the method: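 In this screen, a yeast mutant lacking normal mitotic checkpoint function is challenged with compound. Relative growth versus vehicle gives the inhibition value.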

[6] = NCI Yeast Anticancer Drug Screen. Data for the mlh1 rad18 strain (AID 175); conditions: S. cerevisiae mlh1 rad18 strain growth inhibition; at 50.0 µM; stronger effect = higher value
Summary of the method: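 Steps: expose repair-defective yeast to compound; measure growth; express inhibition against vehicle-treated controls.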

Measured: growth inhibition

Nc1cn(Cc2ccccc2)c2nc(/C=C3/C=CC=CC3=O)c(O)n12
inactive: [1] 2.25% | [2] 1.75% | [3] -6.9% | [4] -5.45% | [5] 0.9% | [6] 8.85%

C=CCCC12CCCC(=O)C1Sc1ccc3ccccc3c12 (configuration not stated)
inactive: [1] 9.8% | [2] -3.85% | [3] 11.3% | [4] 10.8% | [5] 35.3% | [6] 7.15%

O=C(O)/C=C/c1ccc(O)c(O)c1
inactive: [1] 18.3% | [2] -7.15% | [3] 0.5% | [4] 9.9% | [5] 7.25% | [6] 7.65%

Fc1ccc2nncc(/C=C/c3ccccc3F)c2c1
inactive: [1] 11.3% | [2] 7.6% | [3] 8.4% | [4] -4.85% | [5] 11% | [6] -3.5%

OCCCc1ccccc1
inactive: [1] -0.1% | [2] -1.65% | [3] -2.55% | [4] -13.2% | [5] 3.25% | [6] -3.7%

CCN(CC)CCC(CCN(CC)CC)(COC(=O)c1ccc([N+](=O)[O-])cc1)c1ccccc1
inactive: [1] 19.7% | [2] 9.1% | [3] 20.1% | [4] -4.15% | [5] -0.55% | [6] 12.6%

Cc1ccc(NC(=O)c2cc3ccccc3c(N=Nc3ccccc3O)c2O)c(C)c1
inactive: [1] -11.9% | [2] 5.4% | [3] 9% | [4] 9.85% | [5] 12.6% | [6] 10.7%

CCOC(=O)C(C=Nc1ccc(S(N)(=O)=O)cc1)C(=O)OCC
inactive: [1] -8.15% | [2] 4.85% | [3] 12.1% | [4] -22.4% | [5] -1.1% | [6] -24.9%

COc1ccc(/C=C/c2cc(O)cc(OC3OC(CO)C(O)C(O)C3O)c2)cc1O (configuration not stated)
inactive: [1] -2.4% | [2] 10.5% | [3] -5.5% | [4] 7.55% | [5] 8.7% | [6] 10.8%

CCN(CC)CCOC(=O)Cc1ccc2c(=O)cc(-c3ccc(C)cc3)oc2c1
inactive: [1] 7.75% | [2] -18.4% | [3] -13.6% | [4] 0.75% | [5] -1.55% | [6] -54.5%

CS(=O)(=O)OCCN(CCOS(C)(=O)=O)c1ccc(N=Nc2ccccc2C(=O)O)cc1
inactive: [1] 27.9% | [2] 21.9% | [3] 21.6% | [4] 24.8% | [5] 19.1% | [6] 32.4%

O=C(Nc1ccc(CSc2ccc(Cl)cc2)o1)N1CCOCC1
inactive: [1] 15.7% | [2] 8% | [3] 40.8% | [4] 20.9% | [5] 38.4% | [6] 25.4%

Cc1cc(Br)ccc1N=c1scc(-c2ccc(Cl)cc2)n1C
inactive: [1] -22.2% | [2] -27.6% | [3] 4.45% | [4] 0.1% | [5] 16.1% | [6] 15.1%

FC(F)(F)c1cc(-c2ccc(C3Nc4ccccc4-n4cccc43)o2)cc(C(F)(F)F)c1 (configuration not stated)
inactive: [1] 11.7% | [2] -23.4% | [3] 24.2% | [4] 6.65% | [5] 25.4% | [6] 30.3%

COC(=O)CCC(=O)CN1C(=O)c2ccccc2C1=O
inactive: [1] 14.8% | [2] 9.1% | [3] 4% | [4] 11.5% | [5] 14.1% | [6] 1.5%

CC(C#N)N(C)c1c([N+](=O)[O-])c(=O)n(C)c(=O)n1C (configuration not stated)
inactive: [1] -5.85% | [2] -13.3% | [3] -5.4% | [4] -14.9% | [5] -2.7% | [6] -20.7%

O=C(Nc1nc2ccccc2n1Cc1ccc(Cl)cc1)NC12CC3CC(CC(C3)C1)C2
inactive: [1] 15.8% | [2] -6.45% | [3] 7.2% | [4] -30.6% | [5] 27.5% | [6] -18.6%

CC(=O)CC(=O)Nc1ccccc1[N+](=O)[O-]
inactive: [1] -7.05% | [2] -24.4% | [3] -0.65% | [4] 15.9% | [5] 7.05% | [6] -9.65%

O=S(=O)(N1CCOCC1)N1CCOCC1
inactive: [1] -3.9% | [2] -7.7% | [3] -3.55% | [4] -25.6% | [5] 25.6% | [6] 3.85%

CCOC(=O)c1cccc(C(=O)OCC)n1
inactive: [1] 4.75% | [2] -2.35% | [3] 11.8% | [4] -1.65% | [5] 18.7% | [6] -14.6%

CCC/C(=N/NC(N)=O)c1ccco1
inactive: [1] -2.85% | [2] -1.55% | [3] -8.15% | [4] -2.25% | [5] -1.7% | [6] -0.3%

N/N=C/c1ccc2ccccc2n1
inactive: [1] -14.4% | [2] -12.6% | [3] -17.4% | [4] -1.75% | [5] 12.6% | [6] -19.6%

O=[N+]([O-])c1ccc(CS(=O)(=O)c2cccs2)o1
inactive: [1] 39% | [2] 12.8% | [3] 19.1% | [4] -6.25% | [5] 19.5% | [6] 16.6%

CN(C)CC1CCC2=C(C1=O)C(c1ccccc1)C1=C(CCC(CN(C)C)C1=O)O2 (configuration not stated)
inactive: [1] 1.55% | [2] 2.1% | [3] -1.7% | [4] 13.4% | [5] 4.3% | [6] 3.7%

Cn1ccc2c(C(=O)c3ccccc3)cccc2c1=O
inactive: [1] 7.75% | [2] -5.7% | [3] -4.75% | [4] 9.7% | [5] 0.5% | [6] -10.5%

CC(C)(C)c1ccc(N)cc1
inactive: [1] -37.7% | [2] -29.8% | [3] -10.9% | [4] -3.45% | [5] -2.65% | [6] -13.5%

CN1C(=O)/C(=C2\SC(=O)N(CN3CCCCC3)C2=O)c2cc(Br)ccc21
inactive: [1] -10.6% | [2] -1.2% | [3] -11.2% | [4] 10.2% | [5] -2.45% | [6] 18.1%

CC(=O)CC1(O)C(=O)C(C(C)(C)C)=CC2(C(C)(C)C)OC12 (configuration not stated)
inactive: [1] 2.25% | [2] -13.1% | [3] -3.45% | [4] -10.1% | [5] 6.25% | [6] 0.25%

O=C1c2cccc([N+](=O)[O-])c2C(=O)N1c1ncn[nH]1
inactive: [1] -5.9% | [2] -2.15% | [3] -21.9% | [4] -6.8% | [5] -43.4% | [6] 0.15%

COc1ccc(/C=C/C(=O)C(C)(C)CN2CCCCC2)cc1
inactive: [1] 39.9% | [2] 24.9% | [3] 20.5% | [4] 37.8% | [5] 36.5% | [6] 39.2%

F[B-](F)(F)[NH2+]c1ccc(-c2ccc([NH2+][B-](F)(F)F)c(Cl)c2)cc1Cl
inactive: [1] 35.1% | [2] 8.15% | [3] 42.3% | [4] 38% | [5] 19.9% | [6] 10.7%

Cc1cc2c(C#N)c3ccccc3c(=O)n2c2ccccc12
inactive: [1] -0.95% | [2] 6.75% | [3] -1.25% | [4] -7.4% | [5] -13.7% | [6] 3.4%

CCCCCCCCCCCCCCCCN1C(=O)C2C(C1=O)C1(Cl)C(Cl)=C(Cl)C2(Cl)C1(Cl)Cl (configuration not stated)
inactive: [1] 7.85% | [2] -6.3% | [3] -2.55% | [4] -0.65% | [5] -4.6% | [6] 10.2%

Oc1cc2c(c3c(O)c4ccccc4c(O)c13)=NC1CCCCC1N=2 (configuration not stated)
inactive: [1] 6.25% | [2] 9.6% | [3] 20.6% | [4] 7.6% | [5] 15.3% | [6] 40%

CC1CCOC2(CCCCC2)O1 (configuration not stated)
inactive: [1] -12.6% | [2] -7.15% | [3] -8.85% | [4] -32.9% | [5] -2.65% | [6] 16.2%

Cn1c(N(CCO)CCO)cnc1[N+](=O)[O-]
inactive: [1] 11.7% | [2] 8.8% | [3] -21.8% | [4] -16.4% | [5] -17.6% | [6] -4.8%

OCC[N+]1(CCO)CCOCC1
inactive: [1] 7.7% | [2] -2.9% | [3] -0.05% | [4] -15.1% | [5] 5.9% | [6] 6.2%
